From PubChem
PLCg1 inh – blocks human PLC-gamma1 enzyme activity; P19174; purified PLC-gamma1, fluorogenic substrate, fluorescence; inhibition, % at 12.2 µM; 0.84% of 370,000 active; AID 720700; in the data active = inhibition above about 9.5%
PLCb3 inh – inhibitors of human phospholipase C beta3; Q01970; Purified PLC-beta3, fluorogenic substrate, fluorescence; inhibition, % at 12.2 µM; 0.18% of 370,000 active; in the data active = inhibition above about 11%;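 note: 0% = median of compound wells on plate and 100% = full blocker control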
ADAM10 inh – ADAM10 inhibition, QFRET primary screen; recombinant ADAM10, EDANS/DABCYL FRET peptide cleavage, 3 h; inhibition, % at 7 µM; 0.62% of 370,000 active; AID 720582;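 active = inhibition above a per-campaign cutoff equal to the mean of compounds falling between control-based bounds plus 3 SD, cut at about 20% in these data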;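 note: 0% = DMSO wells while the 100% control is not disclosed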
ADAM17 inh – ADAM17 inhibition, QFRET primary screen; P78536; recombinant ADAM17, EDANS/DABCYL FRET peptide cleavage; inhibition, % at 6.95 µM; 0.83% of 370,000 active; AID 720648;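 active = inhibition above the mean of compounds lying between control limits plus 3 SD, set per campaign, cut at about 8.5% in these data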;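 note: 0% = DMSO-only wells as the low control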
Target sequence (P78536 215-824 limits assumed): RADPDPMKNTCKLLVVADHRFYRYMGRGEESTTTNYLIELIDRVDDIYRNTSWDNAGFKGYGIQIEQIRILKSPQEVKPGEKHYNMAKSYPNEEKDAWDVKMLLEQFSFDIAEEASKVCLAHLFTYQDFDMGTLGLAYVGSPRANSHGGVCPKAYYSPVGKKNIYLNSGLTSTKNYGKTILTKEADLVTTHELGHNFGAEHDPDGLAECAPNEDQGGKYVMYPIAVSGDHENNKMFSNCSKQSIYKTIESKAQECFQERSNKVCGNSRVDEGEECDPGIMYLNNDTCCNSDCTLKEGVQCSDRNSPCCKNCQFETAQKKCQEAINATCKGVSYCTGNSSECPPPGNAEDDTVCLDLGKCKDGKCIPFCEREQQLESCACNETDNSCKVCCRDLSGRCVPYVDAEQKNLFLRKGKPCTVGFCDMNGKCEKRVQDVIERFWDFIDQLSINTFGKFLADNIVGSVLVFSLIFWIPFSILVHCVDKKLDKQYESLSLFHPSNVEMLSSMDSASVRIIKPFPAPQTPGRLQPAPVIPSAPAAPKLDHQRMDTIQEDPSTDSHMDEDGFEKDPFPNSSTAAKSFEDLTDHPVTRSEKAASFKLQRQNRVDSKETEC
KLK7 zymogen act – proKLK7 (human) activation, primary screen; activation, % at 7 µM; P49862; 0.9% of 370,000 active; purified proKLK7, EDANS-DABCYL substrate fluorescence; 100% is mature enzyme control, 0% vehicle;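 active = activation above the mean of all tested compounds plus 3 SD, computed per campaign excluding outliers beyond control limits, cut at about 13% in these data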
ADAM10 confirm – human ADAM10 inhibition, confirmation. shares compounds with ADAM10 inh. ADAM10 QFRET peptide cleavage, EDANS fluorescence. inhibition, % at 6.95 µM. 1% of 2,100 active. AID 743208;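 active = inhibition above about 20% chosen separately for each screening run, limit read from the data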;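 note: 0% = DMSO wells and 100% = marimastat wells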
ADAM17 ctr – counter-screen for ADAM10 exosite inhibitors: inhibitors of human ADAM17. shares compounds with ADAM10 inh. ADAM17 QFRET peptide cleavage, EDANS fluorescence. inhibition, % at 6.95 µM. 0.5% of 2,100 active. AID 743214;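 active = mean triplicate inhibition above the solvent-only control wells' mean plus 3 SD, cut at about 12% in these data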;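 note: 0% = DMSO wells and 100% = marimastat wells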
ADAM10 ctr – ADAM10 inhibition, counter-screen for ADAM17 exosite hits; shares compounds with ADAM17 inh; recombinant ADAM10, EDANS/DABCYL FRET peptide cleavage, 3 h; inhibition, % at 6.95 µM; 47% of 2,900 active; AID 743256;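 active = mean inhibition over the triplicate runs exceeds the activity threshold set in the earlier primary screen, cut at about 20% in these data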;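 note: 0% = DMSO wells and 100% = marimastat wells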
ADAM17 confirm – human ADAM17 inhibition, confirmation; inhibition, % at 6.95 µM; 65% of 2,900 active; shares compounds with ADAM17 inh; AID 743257; recombinant ADAM17, EDANS/DABCYL QFRET peptide cleavage;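 active = mean inhibition across replicates above the hit cutoff set in the primary screen, cut at about 8.5% in these data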;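 note: 0% = DMSO wells and 100% = marimastat wells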
Numbers without * were called inactive; i = inactive; . = not tested or not shown. Compounds with a hit are over-represented: about 2.9% of the library has one in this group of screens.

SMILES	PLCg1 inh	PLCb3 inh	ADAM10 inh	ADAM17 inh	KLK7 zymogen act	ADAM10 confirm	ADAM17 ctr	ADAM10 ctr	ADAM17 confirm
COc1ccccc1N(Cc1ccccc1)S(=O)(=O)c1cccc(C(=O)Nc2cccc(C)n2)c1	-1.9	-1.5	22.7*	10.0*	-0.6	9.9	2.6	9.7	9.6*
N=c1c(C(=O)NCc2ccc(F)cc2)cc2c(=O)n3ccccc3nc2n1CCCN1CCOCC1	-237.0	-315.3	i	-436.5	5.0	.	.	.	.
N#CC1=C(N)NC(SCC(=O)Nc2ccc(Br)cc2)=C(C#N)C12CCCCC2	4.2	2.0	21.7*	11.4*	0.1	3.1	1.8	29.8*	19.5*
COc1ccc(-n2c(SCC(=O)NNC(=S)Nc3ccccc3)nc3ccccc3c2=O)cc1	4.7	-4.0	25.5*	12.3*	-0.4	2.2	-0.1	12.3	8.6*
COc1ccc(NS(=O)(=O)c2ccc3[nH]c(=O)[nH]c3c2)cc1	2.8	-7.4	3.8	2.6	0.0	.	.	.	.
CNc1cccc(-c2cc(OC)ccc2OC)n1	3.0	-2.9	-2.6	-2.0	-0.4	.	.	.	.
COc1ccc(C(O)c2ncc(-c3ccccc3)[nH]2)cc1 (stereo not given)	3.2	2.0	-10.2	-6.8	-0.8	.	.	.	.
O=C1OCCN1C(=O)[C@H]1[C@H](c2ccc([N+](=O)[O-])cc2)C(c2ccc(F)cc2)=NN1c1ccc(Br)cc1	-0.8	-2.9	22.1*	9.2*	-0.7	13.7	4.5	20.3*	12.8*
CCOC(=O)C1(Cc2ccccc2)CCN(Cc2ccc(C(F)(F)F)cc2)CC1	0.8	0.4	-2.1	1.5	-0.1	.	.	.	.
Cc1ccc(-n2c(SCC(=O)Nc3ccccc3-c3ccccc3)nnc2-c2cccs2)cc1	4.9	2.2	13.6	5.5	-0.5	.	.	.	.
Cc1ccc(S(=O)(=O)N(CCCO)CC(O)CON=C2c3ccccc3-c3ccccc32)cc1 (stereo not given)	-13.5	-22.3	34.6*	18.8*	-0.5	6.9	2.9	19.4	12.0*
Cc1ccc(S(=O)(=O)N2CCC(=O)N([C@H](COC(=O)Nc3ccccc3)Cc3ccccc3)CC2)cc1	3.1	2.7	19.9*	8.9*	0.6	2.8	1.2	19.0	13.0*
Cn1cccc1C(=O)Nc1ccc(Cl)c(S(=O)(=O)N2CCCCC2)c1	1.1	-8.7	39.9*	16.9*	-0.2	3.3	0.7	10.2	6.4
Cc1ccc(S(=O)(=O)N2CCOC2CNC(=O)C(=O)NCCc2ccccc2)cc1 (stereo not given)	-0.3	-9.2	-6.2	-6.4	0.3	.	.	.	.
COc1ccc(-c2cc(-c3nnc(SCC(=O)NC4CCCCC4)n3N)[nH]n2)cc1	-1.2	1.5	-1.3	-1.1	0.1	.	.	.	.
COc1cccc(-c2c(C(=O)N/N=C(\C)c3cccs3)nnn2-c2nonc2N)c1	-0.4	-15.5	13.3	5.0	0.2	.	.	.	.
COc1ccc(Cn2nnnc2CN(CCCN2CCOCC2)Cc2cc3cc(OC)ccc3[nH]c2=O)cc1	-22.6	-31.1	-140.0	-48.9	0.6	.	.	.	.
COC(=O)[C@]12C[C@H](CC(=O)NCCCCc3ccccc3)C(=O)N(CCC3=CCCCC3)C1=C[C@H](COCc1ccccc1)O[C@@H]2C	-2.4	1.5	-4.1	1.9	-0.1	.	.	.	.
O=C(CNc1ccc(C(F)(F)F)cc1)Nc1cccc(S(=O)(=O)N2CCCCC2)c1	-0.6	-1.2	21.8*	9.8*	0.4	7.3	1.9	54.4*	26.9*
CN(CC(=O)Nc1cccc(F)c1)CC(=O)Nc1cccc(S(=O)(=O)N2CCCCCC2)c1	5.5	-1.7	35.7*	16.4*	-0.2	0.5	0.0	23.4*	14.0*
O=C(OCCOc1cccc(Cl)c1)C1CCN(S(=O)(=O)c2ccccc2)CC1	2.7	-5.2	21.3*	8.6*	0.3	5.8	2.2	21.2*	10.9*
COc1ccc(C(=O)NC(=S)Nc2ccc(Cc3ccncc3)cc2)cc1	2.2	4.3	35.6*	9.0*	0.4	3.3	0.7	23.0*	11.5*
O=C(Nc1ccc(Nc2ccccc2)cc1)C(Cl)(Cl)Cl	2.4	5.6	25.6*	9.8*	0.5	5.3	1.5	8.0	4.3
CCc1cccc(C)c1NC(=O)C1CCN(C(=O)c2ccc([N+](=O)[O-])cc2)CC1	2.5	-2.2	-1.5	-2.4	0.1	.	.	.	.
CCCc1nc2ccccc2c(C(=O)OC(C)C(=O)NCc2ccc3c(c2)OCO3)c1CC (stereo not given)	3.4	-0.1	26.7*	10.4*	0.0	3.4	0.9	24.8*	11.6*
SMILES	PLCg1 inh	PLCb3 inh	ADAM10 inh	ADAM17 inh	KLK7 zymogen act	ADAM10 confirm	ADAM17 ctr	ADAM10 ctr	ADAM17 confirm
O=C(Nc1nc2ccccc2s1)C1CCCN1S(=O)(=O)c1ccc(Cl)cc1 (stereo not given)	5.5	10.3	30.5*	11.3*	0.2	2.4	0.4	32.8*	16.5*
O=C(c1ccc(C(F)(F)F)cc1)N1CCC(=O)N([C@H](COCc2ccc(C(F)(F)F)cc2)Cc2ccccc2)CC1	2.5	2.7	27.7*	12.2*	0.4	7.5	2.0	28.3*	16.1*
Oc1[nH]c2ccccc2c1N=Nc1ccccc1	-2.8	-16.7	10.5	3.7	0.9	.	.	.	.
COc1ccc(S(=O)(=O)N2CCC(c3cc(-c4cccc5ccccc45)n[nH]3)CC2)cc1	0.8	0.4	24.9*	10.9*	0.6	17.9	5.2	5.8	9.1*
CC(NCC(=O)Nc1ccccc1C(=O)NC1CC1)c1ccc(S(N)(=O)=O)cc1 (stereo not given)	-5.8	-3.7	-15.7	-3.6	0.3	.	.	.	.
CCc1cc(Cn2nc(-c3ccccc3)cc2C(=O)NCc2cccc(Br)c2)on1	3.1	2.4	20.9*	14.5*	0.1	13.0	3.9	36.5*	22.1*
CCN(CC)S(=O)(=O)c1ccc(N2CCOCC2)c(NC(=O)c2ccc(OC)c([N+](=O)[O-])c2)c1	-1.6	3.8	-1.8	-4.3	-0.2	.	.	.	.
COc1ccc(-c2n[nH]c(C)c2-c2cnn(-c3ccccc3)c2)c(O)c1C	4.4	0.7	31.6*	15.5*	-0.8	11.6	4.6	27.2*	15.9*
O=C(Nc1ccccc1)OCC1COC(c2ccccc2)(c2ccccc2)O1 (stereo not given)	6.9	-13.3	24.8*	10.6*	0.2	9.4	3.1	24.4*	11.8*
Cc1ccc(-n2nnnc2SCC(=O)c2cc(C)n(-c3cc(C)on3)c2C)c(C)c1	-2.4	-6.9	23.8*	14.9*	-0.4	3.1	1.6	18.6	10.7*
